Results as given in PubChem BioAssay AID731 (The Scripps Research Institute Molecular Screening Center, 2007).
Screen size: about 200,000 compounds; about 520 (0.26%) were called active. This is one part of a sample in which actives are shown more often than they occur. Unmarked numbers belong to inactive results. Rule as the data show it: active = activation above about 23%; inactive = the rest.

These compounds were tested against Peroxisome proliferator-activated receptor gamma (Homo sapiens) (UniProt P37231) (assay: PPARgamma agonists recruiting SRC-3 coactivator, primary screen, biochemical (AID 731;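 also: 0% = DMSO and 100% = reference agonist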)). Conditions: biochemical PPARgamma/SRC-3 coactivator recruitment assay; at 8 µM; active compounds read high.
Peroxisome proliferator-activated receptor gamma (Homo sapiens), sequence (P37231 whole entry, looked up): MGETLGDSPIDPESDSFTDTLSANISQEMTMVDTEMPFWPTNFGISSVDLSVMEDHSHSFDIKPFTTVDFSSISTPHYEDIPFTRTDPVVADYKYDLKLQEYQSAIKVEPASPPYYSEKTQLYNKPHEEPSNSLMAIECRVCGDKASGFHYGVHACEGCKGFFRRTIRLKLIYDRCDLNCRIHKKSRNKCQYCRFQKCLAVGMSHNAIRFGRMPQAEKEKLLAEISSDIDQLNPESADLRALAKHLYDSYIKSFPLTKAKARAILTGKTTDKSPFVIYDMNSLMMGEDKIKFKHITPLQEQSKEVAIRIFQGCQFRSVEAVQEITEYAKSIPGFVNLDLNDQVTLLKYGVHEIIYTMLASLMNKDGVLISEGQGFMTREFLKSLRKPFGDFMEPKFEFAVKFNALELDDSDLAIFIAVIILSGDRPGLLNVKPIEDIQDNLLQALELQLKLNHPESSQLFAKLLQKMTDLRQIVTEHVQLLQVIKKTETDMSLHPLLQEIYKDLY

| SMILES | activation |
| --- | --- |
| COc1ccc(C(CC(=O)Nc2ccc(C)cc2)NC(=O)C(F)(F)F)cc1 (centres undefined) | 1.26% |
| CC(C)/C=N/NC(=O)c1cc(Br)ccc1O | 4.98% |
| Cc1ccc(S(=O)(=O)N(C)CC(=O)OCC(=O)N2CC(=O)Nc3ccccc32)cc1 | -1.93% |
| O=C(N/C(=C\c1ccc(F)cc1)C(=O)N1CCCCCC1)c1ccccc1 | 2.6% |
| COc1ccccc1CCNC(=O)CSc1nnc2ccc(-c3cccnc3)nn12 | 2.38% |
| CCc1nnc(NS(=O)(=O)c2ccc(NC(=S)NC(=O)c3cccs3)cc2)s1 | 2.44% |
| CN(C)c1ccc(N/C=C/C(=O)C(F)(F)F)cc1 | 23.6% (active) |
| O=[N+]([O-])c1ccc(Sc2n[nH]c(-c3ccco3)n2)nc1 | 2.58% |
| C/C(=N/NC(=O)C1COc2ccccc2O1)c1ccco1 (centres undefined) | -2.9% |
| O=C(NC(=S)Nc1cccc(-c2ccc(CO)o2)c1)c1cccs1 | 9.26% |
| CC(=O)c1sc2nc(SCC(=O)N3CCCCC3)[nH]c(=O)c2c1C | 32.9% (active) |
| O=C(O)CCS(=O)(=O)c1ccc(-c2ccccc2)cc1 | -2.87% |
| COc1cc(C(=S)N2CCOCC2)cc(OC)c1OC(=O)c1cc([N+](=O)[O-])c(C)c([N+](=O)[O-])c1 | 27.4% (active) |
| CC(=O)n1cc([C@@H]2C=C(C(=O)N3CCN(Cc4ccc5c(c4)OCO5)CC3)O[C@H](OCc3ccc(CO)cc3)C2)c2ccccc21 | -1.58% |
| Cc1cnc(C(=O)N2CCCC(C(=O)c3ccc(C(F)(F)F)cc3)C2)cn1 (centres undefined) | -0.94% |
| CCN(CC)c1ccc2oc(=O)c(C)nc2c1 | 30.3% (active) |
| CCOc1ccc(NC(=O)CSc2nc3ccccc3c(=O)n2Cc2cccs2)cc1 | -1% |
| COC(=O)CCc1sc(Nc2ccc(Br)cc2)nc1-c1ccc(OC)cc1 | 4.66% |
| C/C(=C\c1ccccc1)C1NC(=O)c2c(sc3c2CCCC3)N1 (centres undefined) | 6.88% |
| COc1ccc(OCC(=O)Nc2ccc(N3CCC(C)CC3)cc2)cc1 | 1.65% |
| O=C(NCc1cccs1)C1CCN(S(=O)(=O)c2ccc(Cl)cc2)CC1 | 0.55% |
| O=C(NCc1nnc(SCC(=O)N2CCC(Cc3ccccc3)CC2)o1)c1ccco1 | -1.46% |
| Cc1nc2ccccn2c1C(=O)NN=C1CCN(C)CC1 | -4.87% |
| Brc1ccc(C2CC(c3ccccc3)=Nc3ccccc3N2)cc1 (centres undefined) | 0.93% |

| SMILES | activation |
| --- | --- |
| O=C(Cc1ccccc1)NNS(=O)(=O)c1ccc([N+](=O)[O-])cc1 | 1.7% |
| Cn1c(=O)cc(SCC(=O)N2CCCC2)c2cc(Cl)ccc21 | 39.3% (active) |
| NS(=O)(=O)c1ccc(NC(=O)COC(=O)CCc2c[nH]c3ccccc23)cc1 | 1.02% |
| Cc1cc(C)c2nc(N3CCCC3)c(C#N)cc2c1 | -3.43% |
| CN(C)c1nnnn1-c1ccc(Cl)cc1 | -1.68% |
| Fc1ccc(COc2cccc(-c3n[nH]c(=S)o3)c2)cc1 | 29.3% (active) |
| CCOc1ccc(Br)cc1S(=O)(=O)Nc1cccc(S(=O)(=O)N(CC)CC)c1 | -0.46% |
| O=C(CSc1nc2cccnc2n1Cc1ccccc1)N1CCc2ccccc21 | -2.44% |
| Cc1cccc(OCCNC(=O)CSc2ccc(C(F)(F)F)cc2[N+](=O)[O-])c1 | -3.57% |
| O=C(NCc1cccs1)c1ccc(Br)o1 | 1.17% |
| COC(C(=O)NCc1ccccc1C)c1ccccc1 (centres undefined) | -1.48% |
| N#Cc1ccccc1Sc1ccccc1C(=O)OCC(=O)NC1CCCCC1 | -1.17% |
| COc1ccc(/C(O)=C2/C(=O)C(=O)N(c3nc(C)c(C)s3)C2c2ccco2)cc1 (centres undefined) | 32.8% (active) |
| CCN(CC)c1ccc2c(Nc3ccccc3)c(C=O)c(=O)oc2c1 | -1.59% |
| CCOC(=O)C1CCN(C(=O)Cn2cc(C#N)c3ccccc32)CC1 | 13.8% |
| O=S(=O)(NC1CCCCC1)c1ccc(F)c2ccccc12 | 7.29% |
| CC1c2nc3ccccc3n2C(CC(=O)NCCCN2CCOCC2)C(=O)N1Cc1ccccc1 (centres undefined) | -3.13% |
| COc1cc(NS(=O)(=O)c2ccc(NC(=O)c3ccc(S(=O)(=O)N4CCCCC4)cc3)cc2)ncn1 | -0.22% |
| CNc1ccc(NC(C)=O)cc1[N+](=O)[O-] | -3.86% |
| CC(=O)N/N=C(\C)c1ccc(Br)cc1Br | -1.47% |
| COC(C(=O)Nc1ccc(C(C)=O)cc1)c1ccccc1 (centres undefined) | -2.12% |
| COc1cc(C(=S)N2CCOCC2)ccc1O | 6.53% |
| CCCCC1N2CC3([N+](=O)[O-])CN1CC([N+](=O)[O-])(C2)C3(C)C (centres undefined) | 3.26% |
| Cc1cccc(NC(=O)c2cc([N+](=O)[O-])ccc2N2CCN(C)CC2)c1 | 4.61% |

| SMILES | activation |
| --- | --- |
| CC(C(=O)O)n1cnc2sc3c(c2c1=O)CCCC3 (centres undefined) | 4.24% |
| COc1ccc2c(Cl)c(C(=O)NCc3ccco3)sc2c1 | -2.31% |
| O=C(CSc1nc2c(cnn2-c2ccc(F)cc2)c(=O)[nH]1)N1CCCCCC1 | -0.08% |
| Cc1ccc2[nH]c3c(=O)n(Cc4ccccn4)cnc3c2c1 | 8.8% |
| Cc1nc2ccccc2cc1OCc1ccc(F)cc1 | 4.08% |
| CN(C)N(C)C(=O)C(O)(c1ccccc1)c1ccccc1 | 3.14% |
| COc1ccc(N(C)S(=O)(=O)c2cccc3nsnc23)cc1 | -0.54% |
| O=C(OCc1cc(Cl)ccc1OC(F)F)c1cccnc1 | 0.24% |
| CCn1c(C(C)C)n[nH]c1=S | 1.32% |
| COc1cccc(-n2c(=S)sc3c(=O)n(-c4ccccc4OC)c(SCC4OCCO4)nc32)c1 | -1.02% |
| Cn1nnnc1SCC(=O)Nc1nc2ccccc2s1 | -4.08% |
| COC(=O)c1cc(C(=O)OC)cc(N2C(=O)CC(N3CCN(c4ccccc4)CC3)C2=O)c1 (centres undefined) | -12.5% |
| O=C(CCc1nnc(CCCCc2ccccc2)o1)NC(c1cccnc1)C(F)(F)F (centres undefined) | 0.98% |
| Cc1cccc(OCc2nnc(SCC(=O)N3CCN(C(=O)c4ccco4)CC3)n2C)c1C | 9.2% |
| O=C(NCc1ccco1)c1cc(-c2cccnc2)nc2ccc(Cl)cc12 | 7.42% |
| CCOC(=O)C1CCN(C(=O)c2ccccc2N(C)S(=O)(=O)c2ccccc2)CC1 | 0.82% |
| CC(C)[C@H](NC(=O)c1ccc(F)cc1)C(=O)OCC(=O)NC(=O)c1cccn1C | 1.86% |
| CCc1nnc(NS(=O)(=O)c2ccc(NS(=O)(=O)c3ccccc3)cc2)s1 | -4.6% |
| CC(C)NC(=O)CSc1ccccc1C(=O)NCc1ccc2c(c1)OCO2 | -3.43% |
| Cc1cccc(OCc2ccc(C(=O)Nc3ccc(F)cc3)cc2)c1 | -4.26% |
| CCn1c(=O)cc(SCC(=O)NCc2ccc3c(c2)OCO3)c2ccccc21 | 31.8% (active) |
| COc1cc(/C=C/C2=CC(C)(C)NC(=S)N2)cc(OC)c1OC | -3.19% |
| Cc1cc(C)cc(N(CC(=O)NCCSCc2ccco2)S(C)(=O)=O)c1 | 5.41% |
| Cc1cc(C(=O)CSc2nc(N)cc(=O)[nH]2)c(C)n1CCc1ccc(Cl)cc1 | 5.4% |

| SMILES | activation |
| --- | --- |
| CCOc1cc(/C=N/NC(=O)c2ccc(CSc3nncn3C)cc2)ccc1OCC(=O)N1CCOCC1 | -1.91% |
| COc1cc(C)c(S(=O)(=O)N2CCOCC2)c(C)c1C | -6.91% |
| CCCCCOc1ccc(/C=C/C(=O)NCCc2nc3ccccc3[nH]2)cc1OC | 0.87% |
| CN1CCN(c2ccc(S(=O)(=O)Nc3ccccc3)cc2[N+](=O)[O-])CC1 | 8.11% |
| COc1cc(C(=S)N2CCOCC2)cc(OC)c1OC(=O)c1cc([N+](=O)[O-])cc([N+](=O)[O-])c1 | 1.22% |
| CC(C)(C)c1ccc(/C=C/C(=O)Nc2ncccn2)cc1 | -0.41% |
| COc1cc(CNCCN(C)C)ccc1OCc1c(F)cccc1Cl | 2.34% |
| CSCc1ccc(C(=O)Nc2cc(C)cc(C)c2)cc1 | -4.38% |
| C=CCC(CC=C)(C(N)=O)c1ccccc1 | -2.8% |
| COc1ccc(-c2nnc3ccc(SCc4ccccc4)nn23)cc1 | 3.96% |
| CC1CC(C)CN(CCC(=O)Nc2ccc3c(c2)CCC3)C1 (centres undefined) | 6.43% |
| O=C(CSc1c2c(nc3ccc(Cl)cc13)CCCC2)NCc1ccco1 | 31.6% (active) |
| CCCOc1ccc(N/C=C/C(=O)C(C)(C)C)cc1 | 0.22% |
| O=C(CN1C(=O)NC2(CCCC2)C1=O)Nc1ccc(F)c(F)c1F | 0.63% |
| COC(=O)Cc1ccc(NC(=S)NCc2ccco2)cc1 | -0.79% |
| O=C(O)Cc1sc(-c2ccc(C(=O)O)cc2)nc1-c1ccccc1 | 8.03% |
| CCc1ccc(C(=O)OCC(=O)Nc2cccc(S(=O)(=O)NC3=NCCCCC3)c2)cc1 | -1.75% |
| COc1cccc(NC(=O)Cn2c3ccccc3c3nc4n(c(=O)c32)CCS4)c1 | 3.77% |
| Cc1ccc(C(=O)N/C(=C\c2ccco2)C(=O)N2CCSCC2)cc1C | -0.93% |
| CCS(=O)(=O)Nc1cccc(-c2cc(-c3ccccc3)c3cc(C)ccc3n2)c1 | -3.81% |
| O=C(CSCc1ccc(Cl)cc1)N1CCCCC1 | 7.11% |
| CN(C)c1ccc(C(CC(=O)O)C(=O)O)cc1 (centres undefined) | 5.46% |
